# Assay results published in the supplement of paper PMC12067093, “Discovery and optimisation of a covalent ligand for TRIM25 and its application to targeted protein ubiquitination” (Chemical Science, 2025).
# The full data set covers some 21,000 targets. This sample favours those with the largest changes.
# Target: SLTM_Q9NWH9_107_KHEADELSGDASVEDDAFIKDCELENQEAHEQDGNDELK (UniProt Q9NWH9)
# Experiment: probe-labelled cysteine peptide fold change vs DMSO (competition) (log2 fold change); higher = less target engagement (more negative = stronger competition)
# Conditions: THP-1, incubation time: 4 h
# 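Further: competitive profiling in live THP-1 cells: cysteine peptides tagged with an iodoacetamide desthiobiotin (IA-DTB) probe, intensity after compound treatment relative to DMSO-treated cells.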
# Sequence of UniProt Q9NWH9 (Q9NWH9 whole entry, looked up): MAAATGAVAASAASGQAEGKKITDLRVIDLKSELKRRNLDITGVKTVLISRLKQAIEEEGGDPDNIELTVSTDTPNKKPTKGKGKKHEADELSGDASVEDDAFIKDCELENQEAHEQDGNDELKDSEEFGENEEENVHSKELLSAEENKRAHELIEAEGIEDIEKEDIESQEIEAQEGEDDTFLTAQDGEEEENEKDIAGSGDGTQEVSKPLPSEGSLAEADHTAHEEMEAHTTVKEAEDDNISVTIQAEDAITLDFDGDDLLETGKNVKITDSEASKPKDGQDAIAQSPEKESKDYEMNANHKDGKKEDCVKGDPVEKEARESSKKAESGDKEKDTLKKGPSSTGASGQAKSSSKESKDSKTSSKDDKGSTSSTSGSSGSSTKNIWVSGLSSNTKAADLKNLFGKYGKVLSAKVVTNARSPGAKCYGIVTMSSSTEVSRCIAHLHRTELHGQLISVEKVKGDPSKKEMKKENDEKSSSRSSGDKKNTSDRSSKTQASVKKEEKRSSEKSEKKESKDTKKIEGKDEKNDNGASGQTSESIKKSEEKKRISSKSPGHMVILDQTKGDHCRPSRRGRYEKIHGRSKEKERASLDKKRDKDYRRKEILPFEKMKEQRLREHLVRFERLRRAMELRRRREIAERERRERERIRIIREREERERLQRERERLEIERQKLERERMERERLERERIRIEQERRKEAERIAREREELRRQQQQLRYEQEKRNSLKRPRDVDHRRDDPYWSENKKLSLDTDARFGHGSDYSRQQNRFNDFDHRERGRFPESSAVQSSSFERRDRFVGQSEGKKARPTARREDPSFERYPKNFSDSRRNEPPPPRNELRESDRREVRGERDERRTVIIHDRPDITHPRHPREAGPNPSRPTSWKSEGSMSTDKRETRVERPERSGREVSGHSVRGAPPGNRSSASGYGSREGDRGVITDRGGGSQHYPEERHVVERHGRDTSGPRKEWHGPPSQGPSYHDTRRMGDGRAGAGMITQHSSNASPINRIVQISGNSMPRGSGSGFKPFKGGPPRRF
smiles,measurement,setting,value
Cc1cc(C(=O)N2CCCN(C(=O)CCl)CC2)ccc1-c1ccccc1 [compound 10],probe-labelled cysteine peptide fold change,10 µM,0.0217
same,probe-labelled cysteine peptide fold change,50 µM,-1.37
